# Assay results taken from PubChem BioAssay (Tox21).
# Records with an inconclusive call do not appear. A call without a number means that no potency is given here. Active and inactive are the calls of the source. Unless noted, calls come from the whole dose curve; as a rule, active = well fitted curve in the direction sought with a large enough effect in the repeat runs; inconclusive = weak or mixed curves; inactive = no such curve, though single readings can be large; an effect the other way counts as inactive or inconclusive.
# Assays:
# [1] = qHTS assay to identify small molecule antagonists of the vitamin D receptor (VDR) signaling pathway - cell viability counter screen (AID 743225); note: nearly all actives have a fitted effect of over 50% in size; note: potency is the fitted concentration of half-maximal effect
# In short: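 Same-well multiplex: following 16 h treatment of HEK 293T cells carrying a UAS-driven beta-lactamase reporter with compound and agonist (3 nM final), and a 2 h FRET substrate step, CellTiter-Glo was added and luminescence read after 30 min.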
# [2] = qHTS assay to identify small molecule agonists of the NFkB signaling pathway - cell viability counter screen (AID 1159515; calls by dose curve; note: nearly all actives have a fitted effect of over 55% in size)
# In short: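 Using the same wells as the NFkB reporter read, ME-180 NFkB-bla cells given compounds for 5 hr were assessed for viability via CellTiter-Glo, with luminescence taken after a 30 min room-temperature incubation.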
# [3] = qHTS assay to identify small molecule agonists of the endoplasmic reticulum stress response signaling pathway - cell viability counter screen (AID 1159517; calls by dose curve;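 note: HeLa cells carrying an ER stress response element beta-lactamase reporter; nearly all actives have a fitted effect of over 50% in size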)
# In short: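 Luminescence readout: CellTiter-Glo, 30 min RT, same wells as the ESRE-bla reporter read. HeLa ESRE-bla, 1,500 cells/well, o/n 37 C; cpd 5 hr 37 C/5% CO2.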
# [4] = qHTS assay to identify small molecule antagonists of the retinoid-related orphan receptor gamma (ROR-gamma) signaling pathway - cell viability counter screen (AID 1159520); note: nearly all actives have a fitted effect of over 50% in size; note: potency is the fitted concentration of half-maximal effect
# In short: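 Tet-on ROR gamma CHO cells (1,000/well) were plated 4 hr, given compounds in DMSO for 2 hr at 37 C, then induced with 1 uM final doxycycline for 16 hr. Viability was read as ATP by CellTiter-Glo luminescence after 30 min.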
# [5] = qHTS assay to identify small molecule agonists of the AP-1 signaling pathway - cell viability counter screen (AID 1159525; calls by dose curve; note: nearly all actives have a fitted effect of over 55% in size)
# In short: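 ME-180 AP-1-bla, 2500 cells/well, Opti-MEM + 0.5% dialyzed FBS; overnight 37 °C; cpd 15-pt titration, 5 h 37 °C; CellTiter-Glo 30 min RT; luminescence read; normalised to TOAB and DMSO controls.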
# [6] = qHTS assay to identify small molecule agonists of the estrogen related receptor (ERR) signaling pathway (AID 1224820)
# In short: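 Quantitative HTS of the LOPAC library used NTP ERR reporter cells treated 18 h at 37 C. Signal is luminescence after One-Glo addition and a 30 min room-temperature incubation.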
# [7] = system: estrogen-related receptor alpha (ERRalpha) with PGC-1alpha coactivator, human; assay: qHTS assay to identify small molecule antagonists of the estrogen related receptor signaling pathway with the pleiotropic PPARgamma coactivator (PGC) (AID 1224821; calls by dose curve;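 note: lower luminescence signal means antagonism of PGC/ERR signalling; nearly all actives have a fitted effect of over 50% in size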)
# In short: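 Quantitative HTS for antagonism: PGC/ERR cells received compounds after 6 h attachment and were incubated 18 h at 37 C, with luminescence (One-Glo) as the endpoint.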
# [8] = qHTS assay to identify small molecule agonists of the vitamin D receptor (VDR) signaling pathway - cell viability counter screen (AID 743224); note: nearly all actives have a fitted effect of over 50% in size; note: potency is the fitted concentration of half-maximal effect
# In short: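 Plated VDR-bla cells (4 h, 37C) received compound, incubated 16 h, then LiveBLAzer substrate 2 h RT; CellTiter-Glo added afterwards, luminescence read at 30 min.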
# [9] = qHTS assay to identify small molecule agonists of the AP-1 signaling pathway (AID 1159526; calls by dose curve)
# [10] = qHTS assay to identify small molecule agonists of the RXR signaling pathway - cell viability counter screen (AID 1159529); note: nearly all actives have a fitted effect of over 50% in size
# In short: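 Counter screen: CellTiter-Glo luminescence. Cells: RXR-alpha-UAS-bla HEK 293T. Medium: 2% charcoal-stripped FBS. Treatment: 16 h, 37 C. Reagent incubation: 30 min, RT.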
# [11] = qHTS assay to identify small molecule antagonists of the retinoid acid receptor (RAR) signaling pathway - cell viability counter screen (AID 1159551); note: nearly all actives have a fitted effect of over 35% in size; note: potency is the fitted concentration of half-maximal effect
# In short: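 Retinol-stimulated (1 uM final) C3RL4 cells, compound 6 h, 37 C; readout CellTiter-Glo luminescence (ATP) after 30 min RT incubation.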
# [12] = qHTS assay to identify small molecule antagonists of the retinoic acid receptor (RAR) signaling pathway (AID 1159552; note: nearly all actives have a fitted effect of over 50% in size; note: potency is the fitted concentration of half-maximal effect)
# In short: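 Antagonism of retinol-induced RARE reporter activity was measured in C3RL4 cells. Exposure to compounds and 1 uM final retinol lasted 6 hr at 37 C, with luminescence as endpoint.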
# [13] = qHTS assay to identify small molecule agonists of the retinoic acid receptor (RAR) signaling pathway (AID 1159553); details: C3RL4 RARE luciferase reporter, agonist, 6 h; activation: at 73.3 µM (top of the series); note: potency is the fitted concentration of half-maximal effect
# In short: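 Reporter readout comes from luciferase under RARE control in C3RL4 cells; compound exposure lasts 6 hr at 37 C in 5% CO2, and luminescence is recorded following a 30 min room-temperature incubation with reagent.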
# [14] = qHTS assay to identify small molecule antagonists of the estrogen related receptor (ERR) signaling pathway - cell viability counter screen (AID 1224818);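 note: viability measured after 17.5 h of compound exposure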
# In short: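 After a 6 h pre-incubation, ERR cells were dosed by pin tool with compounds, positive/negative controls or DMSO alone. Following 17.5 h at 37 C and 30 min with CellTiter-Fluor, fluorescence was recorded.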
# [15] = qHTS assay to identify small molecule antagonists of the estrogen related receptor signaling pathway with the pleiotropic PPARgamma coactivator (PGC) cell viability counter screen (AID 1224822;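 note: viability read after 17.5 h compound exposure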)
# In short: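 PGC/ERR cells were plated at 2,000 per well and allowed 6 h to settle before compound addition. Following 17.5 h at 37 C, CellTiter-Fluor reagent was added and fluorescence was read 30 min later.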
# [16] = qHTS assay to identify small molecule agonists of the endoplasmic reticulum stress response signaling pathway (AID 1159516; active = well fitted activation curve with a large enough effect in the signal ratio in the repeat runs, not every such curve was filed as active; the % refers to the signal ratio; note: potency is the fitted concentration of half-maximal effect)
# In short: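 An ESRE-bla HeLa cell assay: compounds were pin-transferred from DMSO onto overnight-plated cells and left 5 hr at 37 C. Substrate was then loaded for 2 hr at room temperature before reading fluorescence at 460 nm and 530 nm.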
# [17] = target: Nuclear receptor ROR-gamma (Homo sapiens) (UniProt P51449); assay: qHTS assay to identify small molecule antagonists of the retinoid-related orphan receptor gamma (ROR-gamma) signaling pathway (AID 1159521; note: nearly all actives have a fitted effect of over 50% in size; note: potency is the fitted concentration of half-maximal effect)
# In short: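 Inducible-expression reporter assay: doxycycline (1 uM final) switched on RORγ in CHO cells bearing a ROR response element-luciferase construct, with test compounds present from 2 h beforehand. Decreased luminescence after 16 h defined antagonist activity.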
# [18] = target: Retinoic acid receptor RXR-alpha (Homo sapiens) (UniProt P19793); assay: qHTS assay to identify small molecule agonists of the RXR signaling pathway (AID 1159527; calls by dose curve; note: nearly all actives have a fitted effect of over 35% in size)
# In short: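 Compounds in DMSO were added to RXR-alpha-UAS-bla HEK 293T cells kept in 2% charcoal-stripped serum, and incubated 16 hr at 37 C with 5% CO2. Reporter signal came from a 2 hr B/G FRET substrate step.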
# Sequence of Retinoic acid receptor RXR-alpha (Homo sapiens) (P19793 whole entry, looked up): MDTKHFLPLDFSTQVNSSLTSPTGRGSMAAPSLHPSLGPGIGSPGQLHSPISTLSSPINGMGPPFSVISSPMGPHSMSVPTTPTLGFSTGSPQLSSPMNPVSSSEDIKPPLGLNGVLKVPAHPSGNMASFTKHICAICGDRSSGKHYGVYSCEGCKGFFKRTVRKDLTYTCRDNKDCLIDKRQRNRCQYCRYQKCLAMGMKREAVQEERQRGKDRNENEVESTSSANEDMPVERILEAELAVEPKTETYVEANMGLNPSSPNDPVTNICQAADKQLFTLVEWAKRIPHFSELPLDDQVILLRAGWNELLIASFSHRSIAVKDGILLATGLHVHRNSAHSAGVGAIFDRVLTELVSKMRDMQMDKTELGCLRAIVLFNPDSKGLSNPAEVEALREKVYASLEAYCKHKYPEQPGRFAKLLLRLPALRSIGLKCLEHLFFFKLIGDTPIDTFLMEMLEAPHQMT
SMILES,Potency [1],Potency [2],Potency [3],Potency [4],Potency [5],outcome [6],outcome [7],Potency [8],Potency [9],Potency [10],Potency [11],Potency [12],Potency [13],outcome [14],outcome [15],Potency [16],Potency [17],Potency [18]
CCCC(C(=O)OCCN(CC)CC)(c1ccccc1)c1ccccc1,19 µM (active),inactive,inactive,inactive,inactive,inactive,inactive,–,–,–,–,–,–,–,–,–,–,–
Cc1ccc(Cl)c(Nc2ccccc2C(=O)O)c1Cl,inactive,–,inactive,inactive,inactive,–,–,inactive,inactive,inactive,inactive,inactive,inactive,inactive,inactive,–,–,–
COC(=O)[C@H]1[C@H]2C[C@@H]3c4[nH]c5cc(OC)ccc5c4CCN3C[C@H]2C[C@@H](OC(=O)/C=C/c2ccc(O)c(OC)c2)[C@@H]1OC,inactive,–,inactive,–,inactive,–,–,–,inactive,inactive,inactive,–,–,–,–,inactive,13.3 µM (active),–
Oc1cc2c(cc1O)[C@H]1c3ccc(O)c(O)c3OC[C@@]1(O)C2,inactive,–,inactive,inactive,inactive,–,–,inactive,inactive,inactive,inactive,inactive,55.1 µM (active),–,–,–,–,inactive
COc1ccc(OC(=O)N(CC(=O)O)Cc2ccc(OCCc3nc(-c4ccccc4)oc3C)cc2)cc1,inactive,–,inactive,inactive,inactive,–,–,inactive,inactive,inactive,inactive,–,–,–,–,–,–,–
Clc1cc(Cl)nc(Cl)n1,inactive,–,–,inactive,inactive,–,–,inactive,inactive,inactive,inactive,inactive,–,–,–,–,–,inactive
CN(C)CCN1C(=O)c2ccccc2N(C)c2ccccc21,inactive,inactive,–,inactive,inactive,–,–,inactive,–,inactive,inactive,inactive,inactive,–,–,–,inactive,inactive
CC(=O)OCC[N+](C)(C)C,inactive,–,inactive,inactive,inactive,–,–,inactive,–,inactive,inactive,inactive,inactive,–,–,inactive,–,–
OCCOCC#CCOCCO,inactive,–,inactive,–,inactive,–,–,inactive,inactive,inactive,inactive,–,–,–,–,49 µM (active),–,inactive
CN1C[C@H](C(=O)N[C@]2(C)O[C@@]3(O)[C@@H]4CCCN4C(=O)[C@H](Cc4ccccc4)N3C2=O)C[C@@H]2c3cccc4[nH]cc(c34)C[C@H]21,–,–,inactive,–,inactive,inactive,–,29.8 µM (active),inactive,–,inactive,inactive,inactive,–,–,inactive,inactive,inactive
CCc1ccccc1,inactive,inactive,–,inactive,–,–,–,inactive,inactive,inactive,inactive,inactive,–,–,–,–,inactive,–
CC(C)(c1ccccc1)c1ccccc1,inactive,–,inactive,inactive,inactive,–,–,inactive,inactive,inactive,inactive,inactive,inactive,–,–,inactive,inactive,inactive
CC1=C(Br)C(=O)C(Br)=C/C1=C(/c1ccccc1S(=O)(=O)O)c1cc(Br)c(O)c(Br)c1C,–,–,inactive,16.5 µM (active),inactive,–,–,inactive,inactive,inactive,16.5 µM (active),20.8 µM (active),inactive,–,–,–,18.6 µM (active),–
